Data on 40 molecules can be found in PubChem BioAssay AID434989 (The Scripps Research Institute Molecular Screening Center, 2010).

About 1,400 (0.42%) of roughly 330,000 compounds were called active. What follows is part of a selection rich in actives, with near analogues and random picks from the rest. A number with no mark means an inactive call.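 Rule for the calls: active = inhibition above its plate's threshold, mean inhibition of all tested compounds on the plate plus 3 SD (cut at about 37% in these data); inactive = the rest.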

Orexin/Hypocretin receptor type 1 (Homo sapiens), sequence (O43613 whole entry, looked up): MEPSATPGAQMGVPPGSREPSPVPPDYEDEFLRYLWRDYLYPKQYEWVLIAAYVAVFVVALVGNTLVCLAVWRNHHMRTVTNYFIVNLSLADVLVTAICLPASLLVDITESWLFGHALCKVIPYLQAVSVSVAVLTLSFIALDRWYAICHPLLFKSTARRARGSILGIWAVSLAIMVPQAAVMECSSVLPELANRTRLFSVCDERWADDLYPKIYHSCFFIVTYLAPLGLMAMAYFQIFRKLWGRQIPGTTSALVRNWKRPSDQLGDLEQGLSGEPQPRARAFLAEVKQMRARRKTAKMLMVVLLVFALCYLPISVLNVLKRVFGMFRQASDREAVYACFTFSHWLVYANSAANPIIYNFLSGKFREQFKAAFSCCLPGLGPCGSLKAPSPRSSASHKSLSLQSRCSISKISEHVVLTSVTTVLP

The assay addresses Orexin/Hypocretin receptor type 1 (Homo sapiens) (UniProt O43613). As to the kind of experiment: OX1R (HCRTR1) antagonists, primary screen, fluorescence, CHO/OX1R cells, Fluo-8 calcium, orexin A (AID 434989).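 Note: 0% = orexin A challenge wells and 100% = SB-334867-A antagonist wells.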 Conditions: Fluo-8 calcium fluorescence, at 5 µM, active compounds read high.
The term inhibition denotes the drop in the measured response relative to a control, in per cent. For `CCOC(=O)Cn1c(=O)oc2cc(S(=O)(=O)N(C)Cc3ccco3)ccc21`, the inhibition was -12%.

For the molecule `CCC(C(=O)OCC(=O)Nc1ccc(C(=O)Nc2ccc(OC)cc2)cc1)c1ccccc1` (stereo not given), the inhibition is -0.08%.

In the case of `CCN(CC)S(=O)(=O)c1ccc(N(C)CCc2ccc(OC)c(OC)c2)nc1`, the inhibition is -17%.

Take `CN(C)S(=O)(=O)c1cccc(NC(=O)Cc2ccsc2)c1`: the inhibition is -7.6%.

With `CC(C)n1cnc2c(NCc3ccccc3)cc(N[C@@H](CO)Cc3ccccc3)cc21`, the inhibition is -6.91%.

For the molecule `COc1ccc(NC(=O)C2CCCN(S(=O)(=O)c3cccc4cccnc34)C2)cc1` (stereo not given), the inhibition was -34.5%.

On to `CC1(C)C=Cc2c(ccc3c2OC[C@@H](c2ccc(O)cc2O)C3)O1`, for which the inhibition was 47.2% (active).

As to `O=C(Nc1ccc(C2CC2(Cl)Cl)cc1)c1cccc([N+](=O)[O-])c1` (stereo not given), the inhibition is 45.8% (active).

For the molecule `O=C1C=C(c2ccc(Cl)cc2)C(=O)N1Nc1ccccc1`, the inhibition is 53.2% (active).

With `COc1ccc(-c2sc3ccc(OC)cc3c2C#Cc2ccccn2)cc1`, the inhibition is -20.1%.

On to `CCOC(=O)N1CCN(C(=O)C2CCN(c3ncnc4c3sc3cccc(F)c34)CC2)CC1`, for which the inhibition was 65.7% (active).

On to `NS(=O)(=O)c1cccc(NC(=O)COC(=O)c2cc([N+](=O)[O-])ccc2N2CCCC2)c1`, for which the inhibition is -7.78%.

With `O=C(CN1C(=O)NC2(CCCCC2)C1=O)NCCc1c[nH]c2ccccc12`, the inhibition is -22.5%.

As for `COc1ccc(C(=O)NC2CCCc3c2cnn3-c2cccc(C)c2C)c(OC)n1` (stereo not given), the inhibition is 44.8% (active).

As to `O=C(O)CC1=C(Nc2ccccc2)C(=O)N(c2ccccc2)C1c1ccc(Cl)cc1` (stereo not given), the inhibition is -21.1%.

As for `Cc1noc(C)c1S(=O)(=O)N(C)C[C@H]1Oc2ccc(NC(=O)C3CCCCC3)cc2C(=O)N([C@H](C)CO)C[C@@H]1C`, the inhibition was -7.01%.

Consider `Cn1c(/C(C#N)=C2/CCCCCN2)nc2ccccc21`, for which the inhibition is -27.9%.

Consider `CCC(=O)c1ccc(OCC(=O)Nc2ccc3nc(C)sc3c2)cc1`, for which the inhibition was -9.93%.

Take `Fc1ccccc1/C=N/n1c(-c2cccnc2)n[nH]c1=S`: the inhibition is -5.34%.

`CCNC(=O)CSc1nc(-c2ccccc2)cs1`: the inhibition was 4.28%.

Regarding `CCOc1ccccc1Nc1nnc(SCC(=O)NCC2CCCO2)s1` (stereo not given), the inhibition was -22.1%.

On to `O=C(C[C@H]1C/C=C\C[C@@H](NC(=O)OCC2c3ccccc3-c3ccccc32)C(=O)O[C@@H](c2ccccc2)CNC1=O)N[C@H](CO)Cc1ccccc1`, for which the inhibition is -18.2%.

On to `CC(NC(=O)COC(=O)Cn1cc(C(F)(F)F)ccc1=O)c1ccccc1` (stereo not given), for which the inhibition is -5.69%.

In the case of `S=C(NCC1COc2ccccc2O1)Nc1ccc(Br)cc1` (stereo not given), the inhibition was 15.9%.

Take `CN(C(=O)c1cccc(NC(=O)Cc2cccc([N+](=O)[O-])c2)c1)C1CCCCC1`: the inhibition was -12.3%.

Consider `CCN(C(=O)COC(=O)CCC(=O)c1cccs1)C1CCCCC1`, for which the inhibition is -13.9%.

In the case of `CCOC(=O)C1CCN(c2ncnc3c2oc2ccc(Br)cc23)CC1`, the inhibition was -11.1%.

Turning to `O=C(COC(=O)/C=C/c1ccc(Br)o1)Nc1cccc(S(=O)(=O)N2CCOCC2)c1`, the inhibition is -6.48%.

Turning to `O=C(/C=C(O)/C=C/c1ccc(O)cc1)/C=C/c1ccc(O)cc1`, the inhibition is 88% (active).

Turning to `N#CC(=C1SC=CS1)c1nc(-c2ccccc2)cs1`, the inhibition was 89.5% (active).

Turning to `CN(C)S(=O)(=O)c1ccc(N2CCCC2=O)c([N+](=O)[O-])c1`, the inhibition is -12.1%.

On to `COc1ccc2[nH]c3c(c2c1)CCN1C(=O)C(CC(=O)NCc2cccc(C(F)(F)F)c2)C[C@H](C(=O)N2CCOCC2)[C@@]31C` (stereo not given in full), for which the inhibition is -21.4%.

In the case of `CCC(C(=O)Nc1ccc2c(c1)OCCO2)c1ccccc1` (stereo not given), the inhibition was 3.71%.

Turning to `CC(=O)Nc1ccc(/C=N/NC(=O)c2cccs2)cc1`, the inhibition is 18.2%.

Regarding `COc1ccc(NS(=O)(=O)c2ccc(C(=O)Nc3c(C)n(C)n(-c4ccccc4)c3=O)cc2)cc1`, the inhibition is 1.25%.

In the case of `COc1ccc(/C=N/NC(=O)c2ccc3c(c2)OCCO3)c(OC)c1`, the inhibition was -14.1%.

For the molecule `O=C(Nc1ccc(NC(=O)c2ccco2)c(Cl)c1)c1cccc([N+](=O)[O-])c1`, the inhibition was -19.9%.

With `COc1ccc(S(=O)(=O)N(C)C[C@H]2Oc3ccc(NS(=O)(=O)c4cccs4)cc3CC(=O)N([C@H](C)CO)C[C@H]2C)cc1`, the inhibition was -17.2%.

Consider `CCC(C(=O)Nc1ccc(C(C)C)cc1)c1ccccc1` (stereo not given), for which the inhibition was 62.9% (active).

Turning to `COc1ccc(C(=O)C(C)OC(=O)c2cccc(S(=O)(=O)Nc3c(C)n(C)n(-c4ccccc4)c3=O)c2)cc1` (stereo not given), the inhibition was -5.98%.
